# PubChem BioAssay AID1159580 (chemical genetic matrix, 2015)
# The campaign covered roughly 5,500 compounds. About 2,000 (36%) were called active. Roughly 18% stayed inconclusive and do not appear here. The list shows a part of the results. Values without a mark were called inactive. Cut-off read from the data, not from the text of the source: active = normalized growth mostly below about 0.91 (no sharp cut-off); inconclusive = no clear call, values can overlap the other calls; inactive = mostly above about 0.92.
# Assay: chemical genetic growth profiling, strain panel (AID 1159580);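 note: tested at 20 µM; growth read once vehicle control cultures reached saturation at 30 °C; 1 = growth at the plate median or of vehicle wells; lower values mean less growth of the strain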
# Settings: S. cerevisiae deletion strains, growth OD
structure (smiles),measurement,setting,value
CC1(C)C=Cc2cc(/C(N)=N\OC(=O)Nc3cccc(C(F)(F)F)c3)ccc2O1,normalized growth,"locus YAR019C, strain CDC15, hits give low values",0.981
same,normalized growth,"locus YBL105C, strain PKC1, hits give low values",0.982
same,normalized growth,"locus YBR135W, strain CKS1, hits give low values",0.969
same,normalized growth,"locus YBR136W, strain MEC1, hits give low values",0.972
same,normalized growth,"locus YBR160W, strain CDC28, hits give low values",0.977
same,normalized growth,"locus YDL017W, strain CDC7, hits give low values",0.987
same,normalized growth,"locus YDL028C, strain MPS1, hits give low values",0.977
same,normalized growth,"locus YDL101C, strain DUN1, hits give low values",0.988
same,normalized growth,"locus YDL108W, strain KIN28, hits give low values",0.977
same,normalized growth,"locus YDL132W, strain cdc53, hits give low values",0.977
same,normalized growth,"locus YDL214C, strain PRR2, hits give low values",0.947
same,normalized growth,"locus YDR052C, strain DBF4, hits give low values",0.989
same,normalized growth,"locus YDR054C, strain cdc34, hits give low values",0.97
same,normalized growth,"locus YDR226W, strain ADK1, hits give low values",0.976
same,normalized growth,"locus YDR477W, strain SNF1, hits give low values",0.967
same,normalized growth,"locus YER123W, strain YCK3, hits give low values",0.866
same,normalized growth,"locus YER133W, strain GLC7, hits give low values",0.947
same,normalized growth,"locus YFL009W, strain cdc4, hits give low values",0.976
same,normalized growth,"locus YFL029C, strain CAK1, hits give low values",0.982
same,normalized growth,"locus YFR003C, strain YPI1, hits give low values",0.984
same,normalized growth,"locus YFR019W, strain FAB1, hits give low values",0.883
same,normalized growth,"locus YFR028C, strain CDC14, hits give low values",0.978
same,normalized growth,"locus YGR040W, strain KSS1, hits give low values",0.968
same,normalized growth,"locus YGR052W, strain FMP48, hits give low values",0.99
same,normalized growth,"locus YGR092W, strain DBF2, hits give low values",0.854
same,normalized growth,"locus YHR030C, strain SLT2, hits give low values",0.426 (active)
same,normalized growth,"locus YHR079C, strain IRE1, hits give low values",0.825
same,normalized growth,"locus YHR082C, strain KSP1, hits give low values",0.917
same,normalized growth,"locus YHR205W, strain SCH9, hits give low values",0.912
same,normalized growth,"locus YIL147C, strain SLN1, hits give low values",0.98
same,normalized growth,"locus YJL095W, strain BCK1, hits give low values",0.726
same,normalized growth,"locus YJL128C, strain PBS2, hits give low values",0.967
same,normalized growth,"locus YJL157C, strain FAR1, hits give low values",0.96
same,normalized growth,"locus YJR016C, strain ILV3, hits give low values",0.975
same,normalized growth,"locus YJR066W, strain TOR1 (second series), hits give low values",0.832
same,normalized growth,"locus YJR066W, strain TOR1, hits give low values",0.827
same,normalized growth,"locus YKL048C, strain ELM1, hits give low values",0.934
same,normalized growth,"locus YKL067W, strain YNK1, hits give low values",0.933
same,normalized growth,"locus YKL101W, strain HSL1, hits give low values",0.934
same,normalized growth,"locus YKL193C, strain SDS22, hits give low values",0.979
same,normalized growth,"locus YKL203C, strain TOR2, hits give low values",0.991
same,normalized growth,"locus YLR113W, strain HOG1, hits give low values",0.832 (active)
same,normalized growth,"locus YLR133W, strain CKI1, hits give low values",0.937
same,normalized growth,"locus YLR403W, strain SFP1, hits give low values",0.949
same,normalized growth,"locus YML070W, strain DAK1, hits give low values",0.887
same,normalized growth,"locus YMR001C, strain CDC5, hits give low values",0.98
same,normalized growth,"locus YMR205C, strain PFK2 (second series), hits give low values",0.93
same,normalized growth,"locus YMR277W, strain FCP1, hits give low values",0.987
same,normalized growth,"locus YNL006W, strain LST8, hits give low values",0.985
same,normalized growth,"locus YNL020C, strain ARK1, hits give low values",0.924
same,normalized growth,"locus YNL161W, strain CBK1, hits give low values",0.984
same,normalized growth,"locus YNL183C, strain NPR1, hits give low values",0.801
same,normalized growth,"locus YNL207W, strain RIO2, hits give low values",0.984
same,normalized growth,"locus YNL222W, strain SSU72, hits give low values",0.981
same,normalized growth,"locus YNL307C, strain MCK1 (second series), hits give low values",0.931
same,normalized growth,"locus YOL078W, strain AVO1, hits give low values",0.976
same,normalized growth,"locus YOL136C, strain PFK27, hits give low values",0.903
same,normalized growth,"locus YOR061W, strain CKA2, hits give low values",0.945
same,normalized growth,"locus YOR119C, strain RIO1, hits give low values",1.04
same,normalized growth,"locus YOR231W, strain MKK1, hits give low values",0.823
same,normalized growth,"locus YOR329C, strain SCD5, hits give low values",0.988
same,normalized growth,"locus YPL031C, strain PHO85, hits give low values",0.935
same,normalized growth,"locus YPL153C, strain RAD53, hits give low values",0.871
same,normalized growth,"locus YPL204W, strain HRR25, hits give low values",0.903
same,normalized growth,"locus YPL209C, strain IPL1, hits give low values",0.98
same,normalized growth,"locus YPL256C, strain CLN2, hits give low values",0.831 (active)
same,normalized growth,"locus YPR025C, strain CCL1, hits give low values",0.978
same,normalized growth,"locus YPR106W, strain ISR1, hits give low values",0.981
same,normalized growth,"locus YPR111W, strain DBF20, hits give low values",0.963
same,normalized growth,"strain NNK1, hits give low values",0.993
same,normalized growth,"strain TSCII, hits give low values",0.979
